The source of these data is PubChem BioAssay AID720650 (Broad Institute, 2013).

Unmarked numbers belong to inactive results. Calls of active or inactive are those of the source. No rule for the calls is given here.

This experiment is described as follows: C difficile toxins, biochemical counterscreen, UDPG substrate absence, confirmatory dose response (AID 720650). Particulars: series mostly up to 19.5 µM; activity change, negative = inhibition: at the top concentration.
`COc1ccc(CC(=O)C2C(=O)N(C)c3ccccc32)cc1OC` (stereo not drawn): the “activity change, negative = inhibition” value was 7.42%.
Still for that read-out and setting: with `COc1ccc(C(O)(C(C)C)C(CN2CCOCC2)c2ccccc2)cc1` (stereo not drawn) the figure was -13.9%; with `Cc1nn(C2CC(O)C(O)C(CO)O2)c(=O)[nH]c1=O` (stereo not drawn), -11.3%; with `CC12CCC(=O)N1C(C(=O)OCc1c(Cl)cccc1Cl)CS2` (stereo not drawn), -9.04%.
Turning to `Nc1ccc(Sc2ccc(N)cc2)cc1`, the AC50 was 3.22 µM (active).
On to `O=C(O)c1ccccc1NC(=O)N1C[C@H]2C[C@@H](C1)c1cccc(=O)n1C2`, for which the “activity change, negative = inhibition” value was -18.8%.
For `CSc1nc(Cl)cc(Nc2ccc(O)cc2)n1`, the “activity change, negative = inhibition” value is -7.48%.
`Nc1ccc(C(=O)c2ccc3c(c2)OCCO3)cc1N`: the AC50 was 11.9 µM (active).
As to `COCC(=O)N1CC[C@@H]2[C@@H](CO)N(C)c3ccc(-c4ccccc4)cc3[C@@H]21`, the AC50 is 3.88 µM (active).
With `Cc1cccc2sc(NNC(=O)C3COc4ccccc4O3)nc12` (stereo not drawn), the AC50 was 0.294 µM (active).
Consider `CC1C(=O)C(C)C(c2ccc([N+](=O)[O-])cc2)NC1c1ccc([N+](=O)[O-])cc1` (stereo not drawn), for which the “activity change, negative = inhibition” value is -6.78%.
In the case of `Cc1cc(N/N=C/c2ccc(O)cc2O)nc(N2CCOCC2)n1`, the AC50 is more than 39 µM.
`c1ccc(-c2nnc(OCC3CCCO3)c3ccccc23)cc1` (stereo not drawn): the “activity change, negative = inhibition” value was -9.88%.
The same measure, in the same setting: with `COc1c2ccc(C(=O)NCCCCc3ccccc3)cc2nn1C` the figure was -14%; with `Cc1ccc(CNCCCn2cnc(C(=O)Nc3ccc(C)c(C)c3)n2)o1`, 3.86%.
On the same count and under the same terms, with `CCCCn1c(N)c(N(CCOC)C(=O)CSc2nnc(-c3ccco3)n2CC)c(=O)[nH]c1=O` the figure was 5.63%; with `COCCNc1oc(/C=C/c2ccccc2)nc1C#N`, 1.04%.
Take `O=[N+]([O-])c1cc(Br)ccc1NS(=O)(=O)c1ccccc1`: the AC50 was more than 39 µM.

By AC50 is commonly meant the concentration giving half of the maximal activity seen.
